Experiment [1] can be described thus: Wnt pathway potentiators raising nuclear beta-catenin – imaging, WNT3A-conditioned medium, mouse C2C12, NPC library, primary screen (AID 1117326; in the data active means nuclear beta-catenin stimulation mostly above about 4.2%, no sharp cut-off; inactive means mostly below about 10%). To be noted: stronger effect = higher value.
Experiment [2] can be described thus: stimulators of insulin release from INS-1E, primary screen, cell-based, 5 mM glucose, NPC library (AID 1117329;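 active means compound raises insulin release from rat beta cells at 5 mM glucose, no numeric limit stated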). The settings on record: rat INS-1E insulin secretion, at 10 µM, stronger effect = higher value.
Experiment [3] can be described thus: growth inhibition of GSK3B-pretreated HCT116 cells – cell-based, CellTiter-Glo, 0.2 to 20 µM (AID 1117336;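 active means compounds lowering colon cancer cell viability after pretreatment blocking the GSK3B kinase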). The settings on record: HCT116 viability after GSK3B inhibitor, at 20 µM, stronger effect = higher value. In general terms: Cellular ATP, detected with luciferase, serves as a proxy for viable cell number.
A short description of experiment [4]: inhibition of endothelial tube formation, primary screen, imaging, VEGF stimulated, CD31 staining, tube area, NPC library (AID 1117340;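 active means compound that reduces growth-factor-driven endothelial tube area in a mixed cell culture, no cutoff stated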). To be noted: VEGF-stimulated ADSC/ECFC co-culture, at 10 µM, stronger effect = higher value.
Experiment [5] is described as follows: GLP1 release stimulators, primary, NCI-H716, NPC library (AID 1117341;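 active means compound raises GLP1 secretion from the human gut endocrine cells, with no numeric limit stated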). To be noted: NCI-H716 cells, at 10 µM, stronger effect = higher value.
The nature of experiment [6]: HCT116 colon cancer cell growth inhibition, primary screen, CellTiter-Glo luminescence, NPC library (AID 1117342;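 active means compounds that lower survival of HCT116 colon cancer cells in the luminescence readout, no numeric limit stated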). To be noted: at 20 µM (top of the series).
Experiment [7] in a line: reduced SW480 viability measured with CellTiter-Glo, NPC library, primary (AID 1117343;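 active means compounds that lower viability of the colon cancer cells in the luminescence readout, with no numeric limit stated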). To be noted: CellTiter-Glo luminescence; at 20 µM (top of the series).
The nature of experiment [8]: NPC library primary testing for decreased DLD-1 cell viability via CellTiter-Glo (AID 1117346;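 active means compounds that lower survival of DLD-1 colon cancer cells in the luminescence readout, no cutoff given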). The settings on record: DLD-1 viability, CellTiter-Glo luminescence; at 20 µM (top of the series).
For experiment [9], the target named is 6-phosphogluconate dehydrogenase, decarboxylating (Homo sapiens) (UniProt P52209). The experiment in a line: inhibition of human phosphogluconate dehydrogenase – biochemical, recombinant enzyme, NADPH absorbance, primary screen (AID 1159550;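 active means at least 20% inhibition of 6-phosphogluconate dehydrogenase activity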). The settings on record: recombinant 6PGD, NADPH absorbance 341 nm; at 10 µM; stronger effect = higher value.
The nature of experiment [10]: modulation of C. elegans fzo-1 (AID 1259413; call rule not given here;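 further: fzo-1 mutant C. elegans worms in liquid wells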). The settings on record: C. elegans fzo-1 modulator screen, mean read-out; stronger effect = higher value.
Experiment [11] in a line: EMT-state selective cytotoxicity in co-culture – imaging, PC-3E GFP, TEM4-18 mCherry, primary screen (AID 1345086;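 active means compounds killing one labelled cell type while sparing the other, by normalised counts and ratio limits, not self-fluorescent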;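 on all read-outs here: cells exposed to compound for 72 h before imaging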;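 on red/green cell ratio (normalised): normalised mesenchymal count divided by normalised epithelial count so high means epithelial killing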). To be noted: PC-3E GFP / TEM4-18 mCherry co-culture, imaging cell counts, at 1 µM; for red/green cell ratio (normalised): actives lie on both sides, counts scaled to control wells, 1 = unselective.
Experiment [12] can be described thus: MELAS cybrid and Rieske KO viability enhancers – cell-based, MELAS cybrids, Rieske KO mouse fibroblasts, CellTiter-Glo, primary screen (AID 1508586;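 active means mean z-score across replicates of 1.96 or higher in either the MELAS or the Rieske mutant cell line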;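 further: z relative to plate mean and SD of compound and empty wells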). The settings on record: low glucose.
Experiment [13] concerns the target NAD(+) hydrolase SARM1 (Homo sapiens) (UniProt Q6SZW1). As to the kind of experiment: blocking NAD cleavage by SARM1 SAM-TIR – cell lysate, NAD-Glo luminescence (AID 1508614;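 active means compound whose remaining NAD level is above about 45 nM, limit read from the data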). To be noted: SAM-TIR HEK293T lysate NADase, at 1 µM, stronger effect = higher value.
For experiment [14], the target named is Mitogen-activated protein kinase 7 (Homo sapiens) (UniProt Q13164). The experiment in a line: Gal4-ERK5 driven luciferase induction – cell-based, HTS, primary screen (AID 1508626;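 active means luciferase signal above three times the same-plate solvent-only control wells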;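 further: luciferase driven by Gal4-ERK5 fusion binding five Gal4 sites before minimal TATA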). The settings on record: HeLa Gal4-ERK5 transactivation, 18 h, at 5 µM, stronger effect = higher value.
The subject of a further experiment is F380Y. The experiment in a line: BK channel mutant inhibitors and activators – cell-based, U2OS BacMam, thallium flux, beta subunits, selectivity assay, profiling panel (AID 1259406).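 Further: initial slope of Thallos dye fluorescence rise after thallium is added; log ratio against the mean of 0.3% DMSO vehicle wells on the same plate.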 The settings on record: U2OS BacMam BK variants, at 30 µM.
The subject of the next experiment is F380Y/beta1. The experiment is described as above. To be noted: U2OS BacMam BK variants, at 30 µM.
In the next experiment the test system is F380Y/beta2Delta. Described as above. The settings on record: U2OS BacMam BK variants, at 30 µM.
The next experiment concerns F380Y/beta4. The experiment is described as above. The settings on record: U2OS BacMam BK variants, at 30 µM.
Experiment [15] has as its target Calcium-activated potassium channel subunit alpha-1 (Homo sapiens) + Leucine-rich repeat-containing protein 26 (Homo sapiens) (UniProt Q12791+Q2I0M4). Described as above. The settings on record: U2OS BacMam BK variants, F380Y/Slo1WT/gamma1, at 30 µM.
Where [16] appears, read: measured here: epithelial PC-3E GFP cell survival.
Setting [17] is: measured here: mesenchymal TEM4-18 mCherry cell survival.
Setting [18] is: MELAS cybrid survival, CellTiter-Glo 48 h, stronger effect = higher value.
Setting [19] is: Rieske KO mouse fibroblast survival, CellTiter-Glo 72 h.

Values joined by “and” are separate entries in the source; they are usually repeats but may differ in a detail not shown here. Equal values may be shown once. Active and inactive are the calls of the source.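 How the source made its calls, unless noted: active means thallium flux through the channel raised or lowered by more than 3 SD from vehicle-only wells, actives on both sides; inactive means the rest.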

Sequence of 6-phosphogluconate dehydrogenase, decarboxylating (Homo sapiens) (P52209 whole entry, looked up): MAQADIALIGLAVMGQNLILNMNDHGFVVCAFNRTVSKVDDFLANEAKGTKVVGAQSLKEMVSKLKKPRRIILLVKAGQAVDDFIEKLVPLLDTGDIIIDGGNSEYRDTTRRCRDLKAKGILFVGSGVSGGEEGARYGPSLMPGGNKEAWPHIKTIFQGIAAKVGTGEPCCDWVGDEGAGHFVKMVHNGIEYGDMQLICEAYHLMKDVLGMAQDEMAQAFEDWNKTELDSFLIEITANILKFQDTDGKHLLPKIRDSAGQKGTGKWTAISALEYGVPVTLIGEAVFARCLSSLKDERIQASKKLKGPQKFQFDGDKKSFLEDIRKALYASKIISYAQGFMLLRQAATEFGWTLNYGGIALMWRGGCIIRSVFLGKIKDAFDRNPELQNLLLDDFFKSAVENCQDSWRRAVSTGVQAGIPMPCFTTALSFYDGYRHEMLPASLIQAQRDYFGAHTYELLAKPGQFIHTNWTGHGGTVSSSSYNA
Sequence of Calcium-activated potassium channel subunit alpha-1 (Homo sapiens) + Leucine-rich repeat-containing protein 26 (Homo sapiens) (Q2I0M4 whole entry, looked up, one chain of several): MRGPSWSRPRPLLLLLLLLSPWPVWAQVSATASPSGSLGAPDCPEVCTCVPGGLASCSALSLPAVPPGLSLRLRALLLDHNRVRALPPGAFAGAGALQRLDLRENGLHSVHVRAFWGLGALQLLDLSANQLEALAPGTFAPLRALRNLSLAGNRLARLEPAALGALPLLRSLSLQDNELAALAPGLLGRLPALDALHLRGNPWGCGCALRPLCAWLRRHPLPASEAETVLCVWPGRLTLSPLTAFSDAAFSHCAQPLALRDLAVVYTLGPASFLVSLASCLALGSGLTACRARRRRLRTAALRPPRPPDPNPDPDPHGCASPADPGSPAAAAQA
Sequence of Mitogen-activated protein kinase 7 (Homo sapiens) (Q13164 whole entry, looked up, the tested form may be a part): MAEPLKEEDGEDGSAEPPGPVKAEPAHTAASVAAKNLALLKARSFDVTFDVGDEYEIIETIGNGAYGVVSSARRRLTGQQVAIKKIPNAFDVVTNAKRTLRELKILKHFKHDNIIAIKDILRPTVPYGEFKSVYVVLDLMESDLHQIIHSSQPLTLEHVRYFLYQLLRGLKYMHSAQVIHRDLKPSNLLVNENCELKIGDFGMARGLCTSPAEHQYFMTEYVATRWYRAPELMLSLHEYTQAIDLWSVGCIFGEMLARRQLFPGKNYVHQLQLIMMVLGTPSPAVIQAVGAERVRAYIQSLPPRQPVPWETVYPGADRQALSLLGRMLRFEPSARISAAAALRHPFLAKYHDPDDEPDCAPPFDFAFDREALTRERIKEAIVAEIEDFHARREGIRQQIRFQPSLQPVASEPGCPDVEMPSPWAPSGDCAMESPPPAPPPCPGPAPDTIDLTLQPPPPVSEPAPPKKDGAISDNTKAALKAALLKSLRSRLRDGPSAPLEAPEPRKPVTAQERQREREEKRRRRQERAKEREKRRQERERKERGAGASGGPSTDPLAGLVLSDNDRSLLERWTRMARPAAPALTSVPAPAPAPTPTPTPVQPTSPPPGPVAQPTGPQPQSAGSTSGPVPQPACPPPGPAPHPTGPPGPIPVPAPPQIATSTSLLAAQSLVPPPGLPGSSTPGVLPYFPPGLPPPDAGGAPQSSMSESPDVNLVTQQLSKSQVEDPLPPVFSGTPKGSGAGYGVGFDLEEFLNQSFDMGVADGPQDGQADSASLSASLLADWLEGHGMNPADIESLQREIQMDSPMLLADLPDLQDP
Sequence of NAD(+) hydrolase SARM1 (Homo sapiens) (Q6SZW1 whole entry, looked up, the tested form may be a part): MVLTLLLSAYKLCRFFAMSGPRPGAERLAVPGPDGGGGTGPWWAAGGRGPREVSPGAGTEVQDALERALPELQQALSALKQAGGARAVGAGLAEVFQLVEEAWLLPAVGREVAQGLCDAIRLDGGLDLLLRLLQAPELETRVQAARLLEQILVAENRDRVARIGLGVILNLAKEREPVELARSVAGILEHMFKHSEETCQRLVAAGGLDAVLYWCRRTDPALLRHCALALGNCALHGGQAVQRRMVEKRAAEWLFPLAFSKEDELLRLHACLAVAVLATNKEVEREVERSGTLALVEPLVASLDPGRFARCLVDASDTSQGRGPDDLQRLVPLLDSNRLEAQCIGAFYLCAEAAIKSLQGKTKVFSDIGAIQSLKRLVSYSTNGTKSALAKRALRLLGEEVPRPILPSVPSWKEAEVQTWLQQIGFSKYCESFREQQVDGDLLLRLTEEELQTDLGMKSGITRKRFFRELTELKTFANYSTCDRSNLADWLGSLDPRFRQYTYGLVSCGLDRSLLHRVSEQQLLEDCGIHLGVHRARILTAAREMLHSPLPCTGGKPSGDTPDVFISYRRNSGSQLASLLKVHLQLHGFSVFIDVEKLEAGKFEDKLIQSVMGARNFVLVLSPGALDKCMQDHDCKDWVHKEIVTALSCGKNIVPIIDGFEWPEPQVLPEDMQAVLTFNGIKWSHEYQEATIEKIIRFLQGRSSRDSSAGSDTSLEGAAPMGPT

Take `OC(Cn1cncn1)(Cn1cncn1)c1ccc(F)cc1F`: the nuclear beta-catenin stimulation in experiment [1] (at 10 µM) is 1.7% (inactive); in experiment [1] (stimulation, at 2 µM), 1.1%. In addition, in experiment [2], the insulin secretion stimulation was 4.05% (inactive). Besides, the viability decrease in experiment [3] was 19.2% (inactive). Further, the tube area decrease in experiment [4] was -10% (inactive). Besides, the GLP1 secretion stimulation in experiment [5] is 1% (inactive). In experiment [6], the inhibition of viability is 1.7% (inactive). Besides, the viability decrease (inhibition) in experiment [7] is 7.1% (inactive); in experiment [8], 2.4% (inactive). The inhibition in experiment [9] is 9% (inactive). Further, the mean signal in experiment [10] was 277 (inactive). The red/green cell ratio (normalised) in experiment [11] is 1.28 (inactive). Also, the normalised cell number was 1.22 in experiment [11] (setting [16]) and 1.57 in experiment [11] (setting [17]). Also, the z-score in [12] (setting [18]) was -0.408 (inactive) and -0.874 (inactive) and -0.724 (inactive); in [12] (setting [19]), -0.288 and -0.48 and -0.41. Also, the remaining NAD in [13] was 14 nM (inactive). In experiment [14], the luciferase signal is 32 AU (inactive). For the same compound, the log fold change Tl+ flux in the experiment with F380Y is 0.0166 (inactive); with F380Y/beta1, -0.0268 (inactive); with F380Y/beta2Delta it was -0.000209 (inactive); with F380Y/beta4 it was 0.0309 (inactive); in [15] it was -0.0185 (inactive).
`CCN(Cc1ccncc1)C(=O)C(CO)c1ccccc1` (centres undefined): the nuclear beta-catenin stimulation in [1] (at 10 µM) was 0.5% (inactive); in experiment [1] (stimulation, at 2 µM) it was -1.9%. Further, the insulin secretion stimulation in experiment [2] was 1.6% (inactive). In addition, the viability decrease in experiment [3] was 11.6% (inactive). For the same compound, the tube area decrease in experiment [4] was 7.1% (inactive). Also, the GLP1 secretion stimulation in [5] is 0.1% (inactive). Moreover, the inhibition of viability in experiment [6] is 14.3% (inactive). Also, the viability decrease (inhibition) was 12% (inactive) in experiment [7] and 3.8% (inactive) in experiment [8]. For the same compound, the inhibition in experiment [9] was -16.3% (inactive). In [10], the mean signal is 244 (inactive). Also, in experiment [11], the red/green cell ratio (normalised) is 1.08 (inactive). Also, the normalised cell number is 1.08 in experiment [11] (setting [16]) and 1.16 in experiment [11] (setting [17]). Also, the z-score in [12] (setting [18]) is 0.0477 (inactive) and 0.409 (inactive) and -0.211 (inactive); in experiment [12] (setting [19]), 0.0479 and 0.424 and 0.901. Besides, the remaining NAD in [13] is 10 nM (inactive). Also, the luciferase signal in experiment [14] was 108 AU (inactive). Moreover, the log fold change Tl+ flux in the experiment with F380Y is 0.0305 (inactive); in the experiment on F380Y/beta1, -0.00694 (inactive); in the experiment on F380Y/beta2Delta it was -0.0245 (inactive); in the experiment with F380Y/beta4 it was -0.0208 (inactive); in experiment [15], 0.00211 (inactive).
Consider `Oc1c(Cl)cc(Cl)c2cccnc12`, for which the nuclear beta-catenin stimulation in experiment [1] (at 10 µM) is 25.3% (inactive); in experiment [1] (stimulation, at 2 µM), 10.8%. In [2], the insulin secretion stimulation was -1.7% (inactive). Also, the viability decrease in [3] was 90.7% (active). The tube area decrease in experiment [4] is 102% (active). Besides, in experiment [5], the GLP1 secretion stimulation is 5.7% (inactive). Also, the inhibition of viability in experiment [6] was 91.3% (active). The viability decrease (inhibition) in experiment [7] is 111% (active); in experiment [8], 90% (active). In experiment [9], the inhibition is 13% (inactive). For the same compound, the mean signal in experiment [10] is 244 (inactive). In addition, in experiment [11], the red/green cell ratio (normalised) was 0.97 (inactive). The normalised cell number in experiment [11] (setting [16]) came out at 1.04; in [11] (setting [17]), 1.01. Besides, the z-score is -0.426 (inactive) and -0.351 (inactive) in experiment [12] (setting [18]); 0.846 and 0.186 in experiment [12] (setting [19]). In addition, the remaining NAD in experiment [13] is 10 nM (inactive). Further, the luciferase signal in experiment [14] is 48 AU (inactive). The log fold change Tl+ flux in the experiment with F380Y is 0.177 (active); in the experiment on F380Y/beta1 it was 0.135 (active); in the experiment on F380Y/beta2Delta, 0.437 (active); in the experiment with F380Y/beta4 it was 0.326 (active); in experiment [15] it was 0.231 (active).

As a reminder, the inhibition is the change of the read-out against control, counted positive when it falls.
